{
  "source": "PubChem BioAssay AID720579",
  "about": "(National Center for Advancing Translational Sciences (NCATS), 2013)",
  "note": "Hit rate of the full screen: of about 310,000 compounds, about 1,900 (0.61%) were called active. About 8% were inconclusive and are not listed. Shown is part of a subset that was picked to be rich in actives. Unmarked numbers belong to inactive results. Calls follow the shape of the full dose curve; tested in A549 cells. % is scaled to controls: 0 for no effect and ±100 for the full control effect; potency is read from the fitted curve at half-maximal effect.",
  "data": [
    {"assay": "qHTS for Stage-Specific Inhibitors of Vaccinia Orthopoxvirus: mCherry Reporter Primary qHTS; also: nearly all actives have a fitted effect of over 35% in size", "conditions": "Vaccinia virus mCherry reporter infection, fluorescence; series mostly up to 36.5 µM; activity change, negative = inhibition: at the top concentration", "values": [
      {"smiles": "COc1cccc(-c2nc(Nc3ccncc3)c3ccccc3n2)c1", "activity change, negative = inhibition": "11.8%"},
      {"smiles": "CC(C)NC(=O)c1ccc(Cl)cc1Cl", "outcome": "inactive"},
      {"smiles": "Cc1ccc2nc(-c3ccccc3)c(CC3CCCCC3)n2c1", "outcome": "inactive"},
      {"smiles": "O=[N+]([O-])c1ccc(F)cc1Oc1nc(-c2cccnc2)nc2ccccc12", "Potency": "3.55 µM (active)"},
      {"smiles": "Cc1cccc(Nc2cc(C)nc(-n3nc(C)cc3C)n2)c1", "activity change, negative = inhibition": "-3.8% [at 7.34 µM]"},
      {"smiles": "O=C(COC(=O)COc1cc(Cl)c(Cl)cc1Cl)NC1CC1", "activity change, negative = inhibition": "-2.27%"},
      {"smiles": "COc1ccc(C(C#N)=C2C=CC(=NO)c3ccccc32)cc1", "outcome": "inactive"},
      {"smiles": "O=C(OCc1ccccc1)N1CCC2CC1c1cc(N3CCN(S(=O)(=O)c4cc(Cl)cc(Cl)c4)CC3)ccc12", "note": "(stereo not given)", "outcome": "inactive"},
      {"smiles": "CCc1nc2ccc(C(=O)Nc3cc(-c4ccccc4)ccc3OC)cn2c1N(CC)CC(=O)N(C)C", "activity change, negative = inhibition": "-14.5%"},
      {"smiles": "Cc1ccc(NC(=O)c2cc(-c3ccccc3O)n[nH]2)cc1C", "outcome": "inactive"},
      {"smiles": "CCCCC[C@@H]1C=C(C(=O)OCC)[C@H](c2ccccc2)N1S(=O)(=O)c1ccc(C)cc1", "activity change, negative = inhibition": "5.26%"},
      {"smiles": "Cc1cc2ccccn2c1C(C[N+](=O)[O-])c1c(F)cccc1Cl", "note": "(stereo not given)", "Potency": "10 µM (active)"},
      {"smiles": "CN(C)C1=C2C=CC=CC2/C(=C2/C=Cc3ccccc32)C=C1", "note": "(stereo not given)", "activity change, negative = inhibition": "-12.9%"},
      {"smiles": "Cc1cccc(CNC(=O)c2sc(=O)n(Cc3ccccc3C)c2C)c1", "activity change, negative = inhibition": "2.08%"},
      {"smiles": "C=CCC[C@H](Cc1ccc(F)cc1)C(=O)OC[C@@H](Cc1c[nH]c2ccccc12)NC(=O)[C@H](CC=C)CC(=O)N[C@H](CO)Cc1ccccc1", "activity change, negative = inhibition": "-11%"},
      {"smiles": "CC1(C)OC(=O)C2=C(C[C@@H](C3CC3)O[C@H]2CCc2cccc(Cl)c2)O1", "activity change, negative = inhibition": "-11%"},
      {"smiles": "Cc1ccc(SCc2c(C(=O)N/N=C/c3cccnc3)nnn2-c2nonc2N)cc1", "activity change, negative = inhibition": "-10.8% [at 7.34 µM]"},
      {"smiles": "OCC(O)C(O)C(O)C(O)C=Nc1ccc(/C=C/c2ccnc3ccccc23)cc1", "note": "(stereo not given)", "activity change, negative = inhibition": "12.1%"},
      {"smiles": "COc1ccc2sc(-c3ccc(N(C)C)cc3)c(C#CCO)c2c1", "Potency": "12.6 µM (active)"},
      {"smiles": "CN(C)CCNC(=O)Nc1cccc(Cl)c1Cl", "activity change, negative = inhibition": "-4.83%"},
      {"smiles": "Cc1cccc(C(=O)C(O)(c2ccccc2)C2CCCCC2=O)c1", "note": "(stereo not given)", "activity change, negative = inhibition": "-0.222%"},
      {"smiles": "CC(C)OC(=O)c1ccc(NCc2cc(O)ccc2O)cc1Cl", "Potency": "4.47 µM (active)"},
      {"smiles": "CC(C)C[C@H]1CNC(=S)N1C[C@H]1CCCN1C[C@H](Cc1ccc(O)cc1)N1C[C@H](Cc2ccc(O)cc2)N(CC2CCCCC2)C1=S", "activity change, negative = inhibition": "-18.3%"},
      {"smiles": "O=C(C1CC(=O)N(C2CCCCC2)C1)N1CCN(c2ccccc2)CC1", "note": "(stereo not given)", "activity change, negative = inhibition": "-0.781%"},
      {"smiles": "O=C(CCCO)N/N=C/c1cc(Br)ccc1O", "activity change, negative = inhibition": "-8.6%"},
      {"smiles": "O=C(c1cnn2c1NC(=C1CC1)C=C2C(F)F)N1CCc2ccccc2C1", "outcome": "inactive"},
      {"smiles": "CC1(Oc2cccc(F)c2)CCN(Cc2ccccc2OC(F)F)C1", "note": "(stereo not given)", "activity change, negative = inhibition": "-7.02%"},
      {"smiles": "CCOC(=O)c1c(NC(=S)SC)sc(C(=O)N2CCc3ccccc3C2)c1C", "activity change, negative = inhibition": "-10.4%"},
      {"smiles": "CC(C)(C)CC(C)(C)NCC(O)COCCOc1ccc(Br)cc1", "note": "(stereo not given)", "Potency": "12.6 µM (active)"},
      {"smiles": "CN1CCN(c2ccc(NC(=O)c3ccccc3)cc2)CC1", "activity change, negative = inhibition": "-13.3%"},
      {"smiles": "NC(=S)NN=C1CCCC(C(F)(F)F)C1", "note": "(stereo not given)", "Potency": "10 µM (active)"},
      {"smiles": "Cc1cc(NC(=O)CSc2nc3c(cc2C#N)CCCCC3)no1", "activity change, negative = inhibition": "-10%"},
      {"smiles": "CC(C)C[C@@H]1Cc2[nH][nH]c(=O)c2[C@H](CCc2ccccc2)O1", "activity change, negative = inhibition": "-12.1%"},
      {"smiles": "Cc1ccc(-c2nnc(SCc3ccccc3C)o2)cc1", "activity change, negative = inhibition": "2.67%"},
      {"smiles": "CCN(C(=O)Nc1cccc2ccccc12)c1ccccc1", "activity change, negative = inhibition": "-9.5%"},
      {"smiles": "Nc1ncn(C2OC(CO)C(O)C2O)c(=O)n1", "note": "(stereo not given)", "Potency": "10 µM (active)"},
      {"smiles": "COc1c(O)ccc2c1CN1CCc3cc4c(cc3C1C2)OCO4", "note": "(stereo not given)", "Potency": "11.2 µM (active)"},
      {"smiles": "COc1ccc2sc(-c3ccc(S(C)(=O)=O)cc3)c(C#Cc3cncn3C)c2c1", "activity change, negative = inhibition": "-22.7%"},
      {"smiles": "CCNC(=O)N1c2ccccc2Sc2ccccc21", "activity change, negative = inhibition": "-3.31%"},
      {"smiles": "COc1ccc(OCC(O)CNCCNc2nccc(C(F)(F)F)n2)cc1", "note": "(stereo not given)", "activity change, negative = inhibition": "-2.52%"},
      {"smiles": "OCCN1CCN(c2ncnc3c2ncn3[C@H]2CN(Cc3ccco3)C[C@@H](CO)O2)CC1", "activity change, negative = inhibition": "14.1%"},
      {"smiles": "Cc1ccc(S(=O)(=O)N2CCN(c3ncnc4ccccc34)CC2)cc1", "outcome": "inactive"},
      {"smiles": "Cc1[nH]c(=O)c(C(=O)/C=C/c2ccccc2)c2c1CCCC2", "Potency": "3.16 µM (active)"},
      {"smiles": "Cc1c(Cl)c([N+](=O)[O-])nn1CCCC(=O)Nc1cc(Cl)ccc1Cl", "activity change, negative = inhibition": "-18.7%"},
      {"smiles": "CC(=O)Nc1cccc(Nc2nc(-c3cccs3)nc3ccccc23)c1", "Potency": "7.08 µM (active)"},
      {"smiles": "O=C(NCCOc1ccccc1)c1ccccc1F", "outcome": "inactive"},
      {"smiles": "COc1cc(CNc2ncnc3c2ncn3[C@H]2CN(Cc3cccs3)C[C@@H](CO)O2)cc(OC)c1OC", "outcome": "inactive"},
      {"smiles": "O=C(CSc1cccc2cccnc12)N/N=C/c1cccnc1", "Potency": "11.2 µM (active)"},
      {"smiles": "CCCc1c(-c2ccccc2F)ncn1Cc1ccccc1OC", "activity change, negative = inhibition": "-20%"},
      {"smiles": "O=C(CCN1C(=O)/C(=C/c2cccs2)SC1=S)NNC(=O)c1cccc(O)c1", "activity change, negative = inhibition": "-8.34%"},
      {"smiles": "COC(=O)Cc1ccc(OC2(C)CCN(Cc3ccc4c(c3)OCCO4)C2)cc1", "note": "(stereo not given)", "activity change, negative = inhibition": "-9.78%"},
      {"smiles": "COc1ccc(-c2nnc(SCc3cccnc3)o2)cc1", "activity change, negative = inhibition": "-12.4%"},
      {"smiles": "CCCCN(C(C)=O)c1ccc2c(c1)C1CC2CCN1Cc1ccccc1", "note": "(stereo not given)", "outcome": "inactive"},
      {"smiles": "CN(CC(=O)O)C(=O)c1ccccc1", "activity change, negative = inhibition": "-12.1%"},
      {"smiles": "O=C(C1CC(=O)N(C2CCCC2)C1)N1CCN(c2cccc(C(F)(F)F)c2)CC1", "note": "(stereo not given)", "Potency": "10 µM (active)"},
      {"smiles": "Cc1ccc(-c2ccnc(-n3ncc(C(=O)N(C)Cc4cccc5ncccc45)c3C3CC3)n2)o1", "outcome": "inactive"},
      {"smiles": "[O-][n+]1onc2c1CCc1[nH]c(-c3ccccc3)nc1-2", "Potency": "15.8 µM (active)"},
      {"smiles": "CN(C)C(CNC(=O)c1cccc(S(=O)(=O)N2CCc3ccccc3C2)c1)c1ccccc1", "note": "(stereo not given)", "activity change, negative = inhibition": "-25.9%"},
      {"smiles": "Nc1nc(SCc2ccc([N+](=O)[O-])cc2)c2ncn(C3OC(CO)C(O)C3O)c2n1", "note": "(stereo not given)", "activity change, negative = inhibition": "-29.7%"},
      {"smiles": "CCCC[C@@H]1CN=C(N)N1CCc1cccc(F)c1", "outcome": "inactive"},
      {"smiles": "Cc1cccc(CNC(=O)c2cnn(-c3nccc(-c4ccccc4F)n3)c2C2CC2)n1", "outcome": "inactive"},
      {"smiles": "Cc1cc(Cl)ccc1-c1nc(NCCN(C)C)nc2ccsc12", "activity change, negative = inhibition": "11.6%"},
      {"smiles": "CCc1cc2c(N3CCN(c4nnc(CC)s4)CC3)ncnc2s1", "Potency": "12.6 µM (active)"},
      {"smiles": "O=C(C1CC(=O)N(c2ccc(F)cc2)C1)N1CCN(c2ccccc2)CC1", "note": "(stereo not given)", "activity change, negative = inhibition": "0.265%"},
      {"smiles": "C/C=C/NNC(=O)Cc1ccc(OC)cc1", "Potency": "11.2 µM (active)"},
      {"smiles": "COc1cccc(C(=O)Nc2nc3ccc(S(C)(=O)=O)cc3s2)c1", "activity change, negative = inhibition": "-13%"},
      {"smiles": "Cc1ccsc1C(=O)N/N=C/c1ccc([N+](=O)[O-])cc1", "activity change, negative = inhibition": "-19.9%"},
      {"smiles": "CC1(C(=O)Nc2ccc3c(c2)OCCO3)CCN1C(=O)Cc1cc(F)ccc1F", "note": "(stereo not given)", "outcome": "inactive"},
      {"smiles": "O=C(c1ccccc1)N1CCN(c2cc(-c3ccccc3)nc3cc(-c4cccc(Cl)c4)nn23)CC1", "activity change, negative = inhibition": "-23.1%"},
      {"smiles": "Cc1nccc(-c2ccc(-n3c(C)ccc3C)cc2)n1", "activity change, negative = inhibition": "-13.9%"},
      {"smiles": "COc1ccc(C(=O)C(OP(=O)(OC)OC)c2ccccc2OC)cc1", "note": "(stereo not given)", "activity change, negative = inhibition": "-25.3%"},
      {"smiles": "Cc1ccc2nc(-c3ccco3)c(Cc3cccc(Cl)c3)n2c1", "outcome": "inactive"},
      {"smiles": "C/C(=N\\NC(=O)c1ccccc1F)c1ccccn1", "Potency": "2 µM (active)"},
      {"smiles": "CC(=O)c1cccc(-c2cnc3c(NC=O)cc(-c4ccc(N(C)C)cc4)cn23)c1", "activity change, negative = inhibition": "-17.7%"},
      {"smiles": "Cc1[nH]c2ccccc2c1C(=O)c1cc([C@H](NC(=O)OC(C)(C)C)C(C)C)sc1N", "outcome": "inactive"},
      {"smiles": "N=C1c2ccccc2-c2ccccc21", "activity change, negative = inhibition": "-6.02%"},
      {"smiles": "O=C(CNC(=O)c1cccnc1)N/N=C/c1cccnc1", "outcome": "inactive"},
      {"smiles": "Cc1cc(Br)cn2c(Cc3ccsc3)c(-c3ccc(C#N)cc3)nc12", "activity change, negative = inhibition": "17.8%"},
      {"smiles": "Cc1ccc(S(=O)(=O)N2C[C@H]3n4c(=O)ccc(=O)n4C[C@H](OC(=O)NC4CCCC4)[C@@]3(O)C2)cc1", "activity change, negative = inhibition": "-13.2%"},
      {"smiles": "O=C(CSC1=Nc2ccccc2C2=NC(c3ccccc3)C(=O)N12)NCC1CCCO1", "note": "(stereo not given)", "activity change, negative = inhibition": "-12.9%"},
      {"smiles": "COc1ccc(/C=C/c2ccccn2)cc1OC", "activity change, negative = inhibition": "21.9%"},
      {"smiles": "CCOC(=O)N1CCN(C(=O)C[C@@H]2C[C@@]3(C(=O)OC)CC(C)(C)CC=C3N(Cc3ccco3)C2=O)CC1", "activity change, negative = inhibition": "-26.4%"},
      {"smiles": "CCCC[C@@H]1CN=C(N)N1CCc1cc(C(F)(F)F)cc(C(F)(F)F)c1", "Potency": "11.2 µM (active)"},
      {"smiles": "O=C(Cc1c(F)cccc1Cl)Nc1ncc([N+](=O)[O-])s1", "activity change, negative = inhibition": "-7.45%"},
      {"smiles": "Cc1ccc(-n2c(SCC(=O)N3c4ccccc4Sc4ccccc43)nnc2-c2ccncc2)cc1", "activity change, negative = inhibition": "-4.9%"}
    ]}
  ]
}
